From PubChem BioAssay
This is a sample that favours compounds with a hit; in the whole collection about 1.8% have one here.
APOBEC3G inh: APOBEC3G (human) deaminase inhibition; AID 493012; recombinant A3G, ssDNA deamination FAM/TAMRA fluorescence; actives 0.28% (n = 330,000); inhibition, % at 20 µM;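 active = inhibition of at least 40% at 20 µM, with no more than 30% in the related APOBEC3A deaminase screen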
A3A deaminase: blocks human APOBEC3A ssDNA deamination | recombinant A3A, FAM/TAMRA ssDNA deamination fluorescence | P31941 | inhibition, % at 20 µM | actives 0.41% (n = 330,000);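 active = at least 40% inhibition at 20 µM here, with at most 30% in a related deaminase screen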
Target sequence (P31941 whole entry, looked up): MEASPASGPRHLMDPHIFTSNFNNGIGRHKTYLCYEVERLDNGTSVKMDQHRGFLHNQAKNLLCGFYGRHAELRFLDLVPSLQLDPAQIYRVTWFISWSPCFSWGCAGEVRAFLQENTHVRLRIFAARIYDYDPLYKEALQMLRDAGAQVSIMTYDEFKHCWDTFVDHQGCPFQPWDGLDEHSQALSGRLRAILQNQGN
NRP1-CendR mod: NRP-1/CendR interaction modulation | O14786 | FAM-RPARPAR peptide binding to NRP-1, fluorescence polarization | inhibition, % at 25 µM | actives 0.85% (n = 360,000) | AID 602438;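 active = inhibition or corrected inhibition above about 18%, plus a signal ratio from 0.5 to 1.5, limit read from the data, passing the limit was not always enough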
VLA-4 inh: inhibition in a human VLA-4 binding assay. P13612. VLA-4 expressing cells, ligand binding flow cytometry. inhibition, % (about 7 µM as worked out from the volumes in the protocol). actives 0.2% (n = 330,000); in the data active = inhibition above about 50%
MIN6 prolif-1: inducers of beta-cell replication in MIN6 cells. MIN6 cells proliferation, ATPlite luminescence, 48 h; cells starved in 0.2% serum; 100% = growth in 10% serum. proliferation, % at 10 µM. actives 0.29% (n = 330,000);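 active = compounds whose signal lies at least 3.5 SD above the mean of all wells on their plate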
MIN6 prolif-2: MIN6 beta-cell replication induction, confirmed. 920 tested, under 10 active. MIN6 beta-cell proliferation, ATPlite luminescence, 48 h; cells kept in 0.2% serum; scaled between 0.2% and 10% serum. proliferation increase, % at 50 µM. shares compounds with MIN6 prolif-1;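 active = proliferation increase above 40% at any of the four tested concentrations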
Hits are given with their value; . = inactive; / = not tested or not shown.

SMILES	APOBEC3G inh	A3A deaminase	NRP1-CendR mod	VLA-4 inh	MIN6 prolif-1	MIN6 prolif-2
COc1ccc(S(=O)(=O)N2CCC3(CC2)OCCN3S(=O)(=O)c2cccs2)cc1	.	.	.	.	13.0	.
Cc1cc(C(=O)N2CCCC(C(=O)c3ccc4ccccc4c3)C2)n(C)n1 (centres undefined)	.	.	.	.	.	/
COC(=O)c1sccc1NC(=O)c1c(Cl)cnn1C	.	.	.	.	9.0	.
CCOC(=O)CN(C(=O)COC(=O)C1=NNC(=O)CC1)c1ccc(F)cc1	.	.	.	.	.	/
Cc1cc(C)nc(NC(=O)c2ccc(Cl)cc2)n1	.	.	.	.	.	/
O=C(Nc1cccc(F)c1)c1ccccc1-c1ccccc1	.	.	.	.	.	/
COc1ccc(-c2cc3c(=O)n(CC(=O)N4CCCC4)ncn3n2)cc1	.	.	.	.	.	/
Cn1c(=O)c2c(ncn2CC(=O)Nc2cc(S(=O)(=O)N3CCCCC3)ccc2Cl)n(C)c1=O	.	.	.	.	.	/
O=C(c1ccc(-n2ccnc2)cc1)N1CCCC(CO)(Cc2cccc(Cl)c2)C1 (centres undefined)	.	.	.	.	16.0	.
CC(=O)Nc1ccc(S(=O)(=O)NC(=O)C23CC4CC(CC(C4)C2)C3)cc1	.	.	.	.	7.5	.
O=C(COC(=O)c1ccc(O)cc1)Nc1cc(C(F)(F)F)ccc1Cl	.	.	.	.	.	/
O=C(NCC1CCOCC1)c1ccc2nc(Cc3cccc(Cl)c3)oc2c1	.	.	.	.	.	/
COc1ccccc1N(C(=O)c1snc(C(N)=O)c1N)C(C(=O)NC1CCCCC1)c1cccc(OC)c1OC (centres undefined)	.	.	.	.	24.8	.
OCC[C@@H]1C[C@H](O)[C@@H](O)[C@]2(OCCc3cc(Cl)ccc32)O1	/	/	.	/	/	/
COc1ccc(CNC(=O)C2CCN(C(=O)c3ccc(-c4ccccc4)cc3)CC2)cc1	.	.	.	.	.	/
CC(=O)c1c(C)nc2cc(Cl)ccc2c1N	.	.	.	.	5.5	.
CCOC(=O)C1=C(Cn2cnc3ccccc32)NC(=O)NC1c1cc(C)ccc1C (centres undefined)	.	.	.	.	.	/
CCOC(=O)C1=C(C)NC(=O)NC1c1ccc(OC(=O)c2ccco2)c(OC)c1 (centres undefined)	.	.	.	.	4.7	.
COC(=O)C1=C(Cn2cnc3ccccc32)NC(=O)NC1c1cc(C)ccc1C (centres undefined)	.	.	.	.	5.4	.
CC1(c2nnc(-c3ccc(F)cc3)o2)CC(c2ccncc2)=NO1 (centres undefined)	.	.	/	.	.	/
Cc1ccc(N(C(=O)CNC(=O)c2ccco2)C(C(=O)NCC2CCCO2)c2ccccc2)c(C)c1 (centres undefined)	.	.	.	.	.	/
COc1ccc(NC(C)=O)cc1S(=O)(=O)Nc1ccc2c(c1)OCCO2	.	.	.	.	7.9	.
CC(C)Nc1nc(NC(C)(C)C)nc(Oc2ccc(=O)n(-c3ccccc3)n2)n1	.	.	.	.	7.5	.
Cc1ccc(Nc2nc3c(c(=O)[nH]2)CCCC3)cc1	.	.	.	.	5.8	.
COc1ccc(S(=O)(=O)Nc2ccc3c(c2)C(=O)N([C@H](C)CO)C[C@H](C)[C@@H](CN(C)C(=O)NC2CCCCC2)O3)cc1	.	.	.	.	.	/
SMILES	APOBEC3G inh	A3A deaminase	NRP1-CendR mod	VLA-4 inh	MIN6 prolif-1	MIN6 prolif-2
C/C(CC(=O)Nc1cccc(Cl)c1Cl)=N\NC(=O)C(=O)N1CCCC1	.	.	.	.	.	/
COC(=O)c1ccsc1NC(=O)c1ccco1	.	.	.	.	11.1	.
CCn1c(=O)[nH]c(=O)c2c(N)c(C(=O)c3cc(F)ccc3F)sc21	.	.	.	.	9.1	.
O=C(COC(=O)c1ccc2[nH]c3c(c2c1)CCCC3)Nc1ccccc1Cl	.	.	.	.	9.6	.
Cc1c(NC(=O)C(c2ccccc2)c2ccccc2)cccc1C(=O)O	.	.	.	.	.	/
CCOC(=O)[C@H]1[C@H]2COc3ccc(OC)cc3[C@H]2N2C(=O)CNC(=O)[C@@]12C	.	.	.	.	.	/
COc1ccccc1N(C(=O)c1ccco1)C(C(=O)NC1CCCC1)c1cccs1 (centres undefined)	.	.	.	.	0.0	.
